From PubChem
BAZ2B block – inhibitors of human BAZ2B bromodomain; 4.4% of 360,000 active; AlphaScreen BAZ2B-H3K14Ac peptide displacement; Potency, µM (doses to about 114 µM), inactives show at the top dose activity change, negative = inhibition, most hits filed as inhibitors; further: on the % scale 0 is the no-effect control and ±100 the full control effect; nearly all actives have a fitted effect of over 60% in size
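Inhibition is scored as reduced AlphaScreen emission. The BAZ2B/b-H3(5-23)K14Ac complex (50 nM each) in PBS pH 7.4, 0.01% Tween-20 meets compound (up to 110 uM) for 30 min at RT before bead addition.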
JMJD2A Tudor inh – blocks the human JMJD2A Tudor domain; AlphaScreen JMJD2A-Tudor / H3K4me3 peptide binding; Potency, µM (series often up to 114 µM), for the others: at the top dose activity change, negative = inhibition, most hits filed as inhibitors; 4.4% of 390,000 active; AID 504339; further: on the % scale 0 is the no-effect control and ±100 the full control effect; nearly all actives have a fitted effect of over 50% in size
Target sequence (O75164 whole entry, looked up, the tested form may be a part): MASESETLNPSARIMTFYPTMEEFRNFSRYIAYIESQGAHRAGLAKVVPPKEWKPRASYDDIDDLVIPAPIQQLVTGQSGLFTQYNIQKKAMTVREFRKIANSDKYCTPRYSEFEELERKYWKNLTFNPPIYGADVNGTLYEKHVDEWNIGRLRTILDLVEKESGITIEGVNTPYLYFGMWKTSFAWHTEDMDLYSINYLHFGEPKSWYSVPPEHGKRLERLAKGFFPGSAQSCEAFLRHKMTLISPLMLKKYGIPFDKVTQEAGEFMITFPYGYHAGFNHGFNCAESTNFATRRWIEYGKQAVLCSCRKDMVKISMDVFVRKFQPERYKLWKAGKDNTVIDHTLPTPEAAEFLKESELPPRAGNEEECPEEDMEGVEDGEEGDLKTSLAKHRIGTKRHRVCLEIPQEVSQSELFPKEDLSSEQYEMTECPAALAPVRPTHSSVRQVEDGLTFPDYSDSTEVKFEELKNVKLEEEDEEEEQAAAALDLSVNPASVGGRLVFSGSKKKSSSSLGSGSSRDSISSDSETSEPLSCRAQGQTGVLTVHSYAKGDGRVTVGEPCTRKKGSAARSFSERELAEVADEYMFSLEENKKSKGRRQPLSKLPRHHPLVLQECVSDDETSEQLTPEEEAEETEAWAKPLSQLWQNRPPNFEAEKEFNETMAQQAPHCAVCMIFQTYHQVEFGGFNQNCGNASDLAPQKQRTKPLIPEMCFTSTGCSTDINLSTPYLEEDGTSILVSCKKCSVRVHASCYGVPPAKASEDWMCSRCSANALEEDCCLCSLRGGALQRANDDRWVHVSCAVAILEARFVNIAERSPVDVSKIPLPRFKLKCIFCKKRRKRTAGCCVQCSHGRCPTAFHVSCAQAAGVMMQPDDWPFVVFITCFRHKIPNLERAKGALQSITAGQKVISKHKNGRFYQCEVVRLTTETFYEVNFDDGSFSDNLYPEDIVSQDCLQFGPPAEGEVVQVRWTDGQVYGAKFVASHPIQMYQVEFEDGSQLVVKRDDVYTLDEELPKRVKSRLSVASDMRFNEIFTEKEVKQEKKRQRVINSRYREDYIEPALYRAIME
GLS inhibitor – glutaminase GLS (human) inhibition. O94925. GLS enzymatic activity, qHTS titration. Potency, µM (titrated, usually from 45.5 µM), for the others: top-dose activity change, negative = inhibition, hits mostly inhibitors. 0.21% of 410,000 active. AID 624170; further: on the % scale 0 is the no-effect control and ±100 the full control effect
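Human kidney-isoform GLS in 45 mM KH2PO4 pH 8.2, 0.02% Tween-20, with compound, started with 1mM L-Glutamine (added stock). Glutamate oxidase/HRP/Amplex red coupled fluorescence read at start and after 30 min at RT.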
G9a inh – blocks human histone lysine methyltransferase G9a | G9a H3K9 monomethylation, AlphaScreen, 2 h | Potency, µM (highest dose often 102 µM), inactives show top-dose activity, negative = inhibition, usual class: inhibitors | 8.8% of 350,000 active | AID 504332; further: on the % scale 0 is the no-effect control and ±100 the full control effect; nearly all actives have a fitted effect of over 75% in size
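AlphaScreen detection with an anti-monomethyl H3K9 antibody quantified product after a 2 h room-temperature reaction containing 500 nM biotinylated H3K9 peptide, 20 µM SAM and 20 nM enzyme, which had been preincubated 15 min with compound.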
HP1b chromo inh – inhibitors of HP1-beta chromodomain binding to methylated histone tails; Potency, µM (doses to about 114 µM), for inactives: top-dose activity change, negative = inhibition, hits mostly inhibitors; 0.56% of 390,000 active; P83916; AlphaScreen HP1-beta / biotin-H3K9me3 peptide binding; further: nearly all actives have a fitted effect of over 70% in size
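Compound inhibition of the preformed complex between 50 nM HP1-beta and 50 nM biotinylated H3K9me3 peptide was read by AlphaScreen. Buffer was PBS pH 7.4 with 0.01% Tween-20. Incubations ran 30 min at room temperature, with 10 ug/mL donor/acceptor beads.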
* hit, by the source's call; ? = inconclusive; . = no result shown; [ ] = another dose, or the depositor's remark. The list is not random: actives were taken first. Their share in the collection is about 10%. The call rests on the fitted dose curve; in most records, active means well fitted curve in the direction sought with a large enough effect; inconclusive means small, poorly fitted or top-dose-only effect, or another doubt; inactive means no such curve, though single readings can be large; an effect the other way counts as inactive or inconclusive. Potency means the concentration at half of the fitted maximal effect.

SMILES	BAZ2B block	JMJD2A Tudor inh	GLS inhibitor	G9a inh	HP1b chromo inh
COc1ccc2[nH]c3c(N4CC(C)OC(C)C4)ncnc3c2c1 (stereo unspecified)	13%	-1%	-15%	12%[59 µM]	51%
CC/C(=N/O)c1cnnc(SC)n1	3%	-5%	26%	19%[59 µM]	11%
Cc1cc(/C=N/NC(=O)c2ccncc2)c(C)n1-c1ccccc1	?	-27%	-15%	?	2%
Cc1ccc2[nH]c(C)c(/C=N/Nc3nc4ccccc4s3)c2c1	?	45µM*	39%	?	-25%
Cc1cccc(OCCCCn2nnc3sc4c(c3c2=O)CCC(C)C4)c1 (stereo unspecified)	?	71µM*	-5%	?	61%
CCS(=O)(=O)Nc1cccc(-c2nc3cccnc3s2)c1	3%	-5%	-3%	.	20%
CC1=C(C(=O)OCc2ccccc2)C(c2ccc([N+](=O)[O-])cc2)NC(=O)N1CCCC(=O)O (stereo unspecified)	-7%	-13%	-5%	45µM*	43%
C=CCN1C(=O)/C(=C\C=C2\N(C)c3ccccc3C2(C)C)SC1=S	?	?	16%	16µM*	?
CC(=O)N1CCc2c(sc3c2c(=O)n(-c2ccc(C)cc2)c(=O)n3Cc2ccccc2C)C1	-20%	?	-1%	-4%[59 µM]	-10%
COc1cc(OC)c(OC)cc1CN1CCN(S(=O)(=O)c2ccc(NC(C)=O)cc2)CC1	50µM*	1µM*	-13%	.	?
COc1cccc(C2C(C(=O)c3ccc(C)o3)=C(O)C(=O)N2CCN2CCOCC2)c1 (stereo unspecified)	-14%	-35%	-3%	.	67%
Cc1ccc(CNC(=O)c2cc3c(=O)n(C)c4ccccc4c3n2C)cc1	-4%	-19%	-4%	6%	9%
O=C1Nc2ccccc2C1C(C[N+](=O)[O-])c1ccccn1 (stereo unspecified)	?	-14%	2%	35µM*	49%
Cc1nc(C(F)(F)F)ccc1C(=O)N1CCC1(C)C(=O)NCc1ccc(Cl)cc1 (stereo unspecified)	.	.	5%	.	.
CN(C)/C=C/c1c([N+](=O)[O-])c2ccc(O)cc2n1-c1ccccc1	35µM*	?	8.9µM*	.	-28%
C#CCOCC1CN(C)C(=O)O1 (stereo unspecified)	.	.	-1%	.	.
CCOC(=O)[C@@H](NC(=O)CC[C@H]1O[C@@H](n2ccc(=O)[nH]c2=O)[C@H](O)[C@@H]1O)C(C)C	.	.	2%	.	.
COc1ccc(N2CCN(C(=O)c3sc4nc(-c5ccc(F)cc5)cn4c3C)CC2)cc1	6%	-10%	1%	?	62%
CC1=CC(=O)C(C(C)C)=C/C1=N/OS(=O)(=O)c1ccccc1	14µM*	45µM*	-6%	.	?
CSc1nccc(Oc2ccc(C#N)cc2)n1	4%	5%	0%	6%[59 µM]	48%
CCOc1ccccc1C(=O)OCC(=O)Nc1ccc(N2CCCCC2)cc1	4%	-50%[57.1 µM]	42%	?	?
O=C(CSc1nccn1-c1ccccc1)NCc1ccc(F)cc1	-21%	-9%	-5%	-38%	16%
Cc1c(C(=O)Nc2nc(-c3ccccn3)cs2)oc2ccccc12	35µM*	?	0%	?	?
O=C(O)C1Cc2[nH]cnc2C(c2ccccc2O)N1 (stereo unspecified)	0%	89µM*	23%	17%[59 µM]	18%
CCOc1cc(N2CCOCC2)c(OCC)cc1NC(=O)Cc1cccc2ccccc12	22µM*	?	26%	3.5µM*	-17%
SMILES	BAZ2B block	JMJD2A Tudor inh	GLS inhibitor	G9a inh	HP1b chromo inh
CCCS(=O)(=O)Nc1cc2c(cc1NCc1ccccc1)n(C)c(=O)n2C	50µM*	-26%	42%	16µM*	11%
COc1ccc(C(=O)Nc2ccc(S(=O)(=O)NC(C)=O)cc2)cc1[N+](=O)[O-]	-15%	-18%	3%	50µM*	29%
COc1ccc(C2Nc3ccccc3C(=O)N2Cc2ccco2)cc1OC (stereo unspecified)	.	-20%[57.1 µM]	.	.	?
CC(C)n1c(-c2ccccc2F)n[nH]c1=S	-6%	4µM*	-1%	.	16%
CCOC(=O)c1ccc(-n2c(CCC(=O)O)ccc2-c2ccc(Br)cc2)cc1	50µM*	?	17%	16µM*	?
Cc1cccc(/N=C/c2sc3ccccc3c2O)n1	?	?	9%	32µM*	?
c1ccc(-c2ccccc2OCCCN2CCOCC2)cc1	18µM*	7.9µM*	-1%	.	?
Cc1c(NC(=O)Oc2ccccc2)sc(=S)n1C	?	-31%	47%	45µM*	-14%
COc1ccc(NC(=O)COc2ccccc2C)cc1S(=O)(=O)N1CCCCC1	-4%	-27%	3%	50µM*	17%
CCOC(=O)c1ccccc1NC(=O)COC(=O)C1CC(=O)N(c2ccc3c(c2)OCCO3)C1 (stereo unspecified)	-3%	-30%	4%	?	17%
Cc1cc(C)n2ncc(C(=O)Nc3ccc4c(c3)CCC4)c2n1	.	-9%	.	.	.
COc1ccc(Cl)cc1-c1cc(C(=O)NCc2cccc(Cl)c2)[nH]n1	.	.	1%	.	.
O=C(CCBr)Nc1cccc2cccnc12	.	79µM*	.	.	7%
CSc1cccc(NC(=O)/C=C/c2ccco2)c1	?	-30%	70%	28µM*	-17%
c1ccc(CCSc2nccn2-c2ccccc2)cc1	40µM*	?	9%	45µM*	?
COc1ccc(C2/C(=C(/O)c3ccc4c(c3)CC(C)O4)C(=O)C(=O)N2Cc2cccnc2)cc1 (stereo unspecified)	-36%	-21%	-7%	40µM*	54%
CC(C)c1cnc2c(c1SCc1cccc(F)c1)c(=O)n(C)c(=O)n2C	9%	11%	3%	-41%[59 µM]	31%[57 µM]
COc1ccc2c(c1)sc1ncc(C(=O)NCc3cccc(C)c3)c(=O)n12	8%	-3%	-3%	-6%[59 µM]	23%
COc1cccc(CN2CCN(Cc3ccco3)CC2)c1	50µM*	7.9µM*	0%	10µM*	?
C/C(=C/c1oc2ccc(O)cc2c1[N+](=O)[O-])N(C)C	?	2%[57.1 µM]	-11%	79µM*	2%
CCN1CCN(c2nc3c(c(=O)n(C)c(=O)n3C)n2Cc2cccc3ccccc23)CC1	-5%	-5%	3%	40µM*	18%
CSc1ccccc1Sc1cc(C(=O)O)c2ccccc2n1	-1%	3%	15%	10µM*	23%
COc1ccc(Nc2nc(-c3ccncc3)nc3ccccc23)cc1	6%	4%	-1%	12%	32%
CCOC(=O)C1=C(C)N=c2s/c(=C\c3ccc(OCC(=O)O)cc3)c(=O)n2C1c1ccc(Cl)cc1 (stereo unspecified)	7.9µM*	20µM*	?	.	40µM*
CCCNC(=O)c1[nH]c(C)c(C(C)=O)c1C	?	-22%	-1%	5%[59 µM]	69%
